In all, about 39,000 compounds went through this assay and about 1,500 (3.8%) were called active. For the sample, actives were picked, then their nearest neighbours and some compounds at random.

This assay concerns HSkMC (human skeletal muscle cells). In words: cytotoxicity call (relative viability < 0.9). To be noted: 10 µM.
In the case of `Cc1ccc(S(=O)(=O)N(C)C[C@@H]2Oc3c(NC(=O)c4ccncc4)cccc3C(=O)N([C@H](C)CO)C[C@@H]2C)cc1`, the cytotoxicity call is “inactive”.
For the compound `C[C@@H]1CN([C@@H](C)CO)C(=O)c2cc(NC(=O)Nc3ccc(C(F)(F)F)cc3)ccc2O[C@@H](C)CCCCO[C@H]1CN(C)S(=O)(=O)c1cn(C)cn1`, the cytotoxicity call is “inactive”.
With `C[C@@H]1CN([C@H](C)CO)C(=O)c2cccc(NC(=O)Nc3ccccc3)c2O[C@@H]1CN(C)C(=O)Nc1cccc2ccccc12` the entry was “inactive”.
Consider `O=C(C[C@@H]1CC[C@@H]2[C@H](COC[C@@H](O)CN2C(=O)Nc2ccc(F)cc2)O1)NCCCN1CCOCC1`, for which the cytotoxicity call was “inactive”.
Take `Cc1ccc(S(=O)(=O)Nc2ccc3c(c2)C(=O)N([C@@H](C)CO)C[C@@H](C)[C@@H](CN(C)Cc2ccc(Oc4ccccc4)cc2)O3)cc1`: the cytotoxicity call is “active”.
In the case of `C[C@H]1CN([C@@H](C)CO)C(=O)Cc2cc(NS(=O)(=O)c3ccc(F)cc3)ccc2O[C@H]1CN(C)S(=O)(=O)c1cn(C)cn1`, the cytotoxicity call is “inactive”.
As to `Oc1ccc(F)c2ccccc12`, the cytotoxicity call is “inactive”.
As to `C[C@@H]1CN([C@@H](C)CO)C(=O)c2cccc(NC(=O)Nc3ccc(C(F)(F)F)cc3)c2O[C@@H]1CN(C)Cc1ccc(Oc2ccccc2)cc1`, the cytotoxicity call is “active”.
In the case of `Cc1cc(C)nc(NS(=O)(=O)c2ccc(NC(=O)c3cccn(OCc4ccc(F)cc4)c3=O)cc2)n1`, the cytotoxicity call was “inactive”.
For the compound `Cc1ccc(S(=O)(=O)N(C)C[C@H]2Oc3ccc(NC(=O)Cn4cnnn4)cc3CC(=O)N([C@H](C)CO)C[C@@H]2C)cc1`, the cytotoxicity call is “inactive”.
Turning to `C[C@@H]1CN([C@H](C)CO)C(=O)c2cccc(NC(=O)Nc3ccccc3)c2O[C@@H]1CN(C)Cc1ccc(Cl)c(Cl)c1`, the cytotoxicity call is “inactive”.
For the compound `O=C1c2ccccc2C(=O)c2c(NCCNCCO)ccc(NCCNCCO)c21`, the cytotoxicity call is “active”.
For the compound `O=C(C[C@@H]1C[C@H]2c3cc(NC(=O)Nc4ccccc4F)ccc3O[C@H]2[C@H](CO)O1)NCc1ccc(Oc2ccccc2)cc1`, the cytotoxicity call was “inactive”.
As for `C[C@H]1CN([C@@H](C)CO)C(=O)c2cc(NC(=O)Nc3ccc(C(F)(F)F)cc3)ccc2O[C@@H]1CN(C)Cc1ccc(Oc2ccccc2)cc1`, the entry is “inactive”.
As for `Cc1ccc(S(=O)(=O)N(C)C[C@@H]2Oc3c(NC(=O)C4CCOCC4)cccc3C(=O)N([C@H](C)CO)C[C@H]2C)cc1`, the entry is “inactive”; as for `C[C@H]1CN([C@@H](C)CO)C(=O)Cc2cc(NC(=O)CCCCCC(=O)Nc3ccccc3N)ccc2O[C@H]1CN(C)S(C)(=O)=O`, “inactive”; as for `COc1ccc(NC(=O)N(C)C[C@H]2Oc3c(NC(=O)C4CC4)cccc3C(=O)N([C@@H](C)CO)C[C@@H]2C)cc1`, “inactive”.
Turning to `COC(=O)[C@@]12OC[C@]34[C@H]([C@@H](O)[C@@H]1O)[C@@]1(C)CC(=O)C(=O)[C@H](C)[C@@H]1C[C@H]3OC(=O)[C@H](OC(=O)/C=C(\C)C(C)C)[C@@H]24`, the cytotoxicity call was “active”.
Consider `C[C@@H]1CN([C@@H](C)CO)C(=O)c2cccc(NC(=O)c3ccc(-c4nccs4)cc3)c2O[C@@H]1CN(C)Cc1ccc(C(F)(F)F)cc1`, for which the cytotoxicity call is “inactive”.
Regarding `COc1ccc(NC(=O)N(C)C[C@@H]2OCCCC[C@H](C)Oc3ccc(NC(=O)NC4CCCCC4)cc3C(=O)N([C@H](C)CO)C[C@@H]2C)cc1`, the cytotoxicity call was “inactive”.
As to `O=C(CN1CCOCC1)N[C@H]1CC[C@H](CCNC(=O)C2CCCCC2)O[C@H]1CO`, the cytotoxicity call was “inactive”.
For `CC(C)C[C@@H]1NC(=O)[C@@H](C(C)C)NC(=O)[C@@H]2CCCN2C(=O)[C@@H](CC(=O)O)NC(=O)[C@@H](Cc2c[nH]c3ccccc23)NC1=O`, the cytotoxicity call was “inactive”.
As to `C[C@@H]1CCCCO[C@@H](CN(C)S(=O)(=O)c2ccccc2)[C@H](C)CN([C@H](C)CO)C(=O)c2cc(NS(=O)(=O)c3ccc(Cl)cc3)ccc2O1`, the cytotoxicity call was “inactive”.
As to `C[C@@H]1O[C@@H](O[C@H]2[C@H](Oc3cc(O)c4c(c3)O[C@H](c3ccc(O)cc3)CC4=O)O[C@H](CO)[C@@H](O)[C@@H]2O)[C@H](O)[C@H](O)[C@H]1O`, the cytotoxicity call is “inactive”.
Take `C[C@@H]1CN([C@H](C)CO)C(=O)Cc2cc(NS(=O)(=O)c3ccc(F)cc3)ccc2O[C@H]1CN(C)Cc1ccc(Cl)c(Cl)c1`: the cytotoxicity call was “inactive”.
`C[C@@H]1CN([C@H](C)CO)C(=O)c2cc(NC(=O)Nc3ccc(C(F)(F)F)cc3)ccc2O[C@@H](C)CCCCO[C@H]1CN(C)Cc1ccccc1`: the cytotoxicity call is “active”.
In the case of `C[C@@H]1CN([C@@H](C)CO)C(=O)c2cccc(NC(=O)c3ccncc3)c2O[C@H]1CN(C)Cc1ccc(C(=O)O)cc1`, the cytotoxicity call was “inactive”.
For `CC(C)NC(=O)N(C)C[C@@H]1Oc2ccc(NS(=O)(=O)c3cn(C)cn3)cc2CC(=O)N([C@H](C)CO)C[C@@H]1C`, the cytotoxicity call is “inactive”.
Consider `CC(C)NC(=O)N(C)C[C@@H]1Oc2cc(C#Cc3ccc(F)cc3)ccc2S(=O)(=O)N([C@H](C)CO)C[C@@H]1C`, for which the cytotoxicity call was “inactive”.
For `C[C@H]1CN([C@@H](C)CO)C(=O)CCCn2cc(nn2)CO[C@@H]1CN(C)Cc1cccc2c1OCCCO2`, the cytotoxicity call is “inactive”.
Regarding `C[C@@H]1CCCCO[C@H](CN(C)S(=O)(=O)c2cn(C)cn2)[C@@H](C)CN([C@@H](C)CO)C(=O)c2cc(NC(=O)Nc3ccc(C(F)(F)F)cc3)ccc2O1`, the cytotoxicity call was “inactive”.
Take `C[C@H]1CN([C@@H](C)CO)C(=O)Cc2cc(NC(=O)Nc3ccccc3)ccc2O[C@@H]1CN(C)C(=O)Nc1cccc2ccccc12`: the cytotoxicity call is “inactive”.
With `CCC(C)n1ncn(-c2ccc(N3CCN(c4ccc(OCC5COC(Cn6cncn6)(c6ccc(Cl)cc6Cl)O5)cc4)CC3)cc2)c1=O.Cl.Cl` (stereo unspecified), the cytotoxicity call was “inactive”.
Consider `C[C@@H]1CCCCO[C@@H](CN(C)C(=O)Nc2ccc(C(F)(F)F)cc2)[C@H](C)CN([C@@H](C)CO)C(=O)c2cc(NS(=O)(=O)c3ccc(F)cc3)ccc2O1`, for which the cytotoxicity call is “inactive”.
For the compound `C[C@@H]1CN([C@@H](C)CO)C(=O)c2cc(NC(=O)NC3CCCCC3)ccc2O[C@@H](C)CCCCO[C@H]1CN(C)C(=O)Nc1ccc2c(c1)OCO2`, the cytotoxicity call is “active”.
Regarding `C[C@@H]1CN([C@@H](C)CO)C(=O)c2cc(NC(=O)Nc3ccccc3)ccc2O[C@H]1CN(C)Cc1ccc(Oc2ccccc2)cc1`, the cytotoxicity call is “inactive”.

Source of the values: the antibiotic and cytotoxicity screens of Wong et al. (2023).
